# According to PubChem BioAssay (EPA / NIEHS):
# Calls of active or inactive are those of the source. How the source made its calls: active means hit-call score of the fitted dose curve at least 0.9, where 1 is the maximum; inactive means score below 0.9.
# System: TTR (gene 7276)
# Assay: CCTE_GLTED_hTTR_0.125uM: CCTE's human Transthyretin (hTTR) Inhibition Assay, with 0.125uM TTR, Great Lakes Toxicology and Ecology Division (GLTED) Lab (AID 2284431);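 further: hits lower the fluorescence signal relative to DMSO baseline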
# Summary of the method: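 Probe-displacement format: chemicals competing for the T4 site release ANSA from 0.125uM TTR during a 2 h incubation, measured by fluorescence at 380 excitation and 475 emission.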
row,SMILES,AC50
1,OCc1cccc(Oc2ccccc2)c1,12200 nM (active)
2,COc1ccc(N=Nc2cc(C)c(N=Nc3ccc(S(=O)(=O)O)cc3)cc2OC)cc1,385 nM (active)
3,Cc1ccc(S(=O)(=O)Oc2ccc(N=Nc3ccc(-c4ccc(N=Nc5c(O)ccc6cc(S(=O)(=O)O)cc(S(=O)(=O)O)c56)c(C)c4)cc3C)cc2)cc1,912 nM (active)
4,CC(C)c1ccccc1O,32400 nM (active)
5,C=C[Si]1(C)O[Si](C)(C=C)O[Si](C)(C=C)O[Si](C)(C=C)O1 (configuration not stated),50000 nM (active)
6,O=[N+]([O-])c1ccc(O)cc1C(F)(F)F,111 nM (active)
7,CC(C)CCCCCCCCCCCCCCC(=O)O,891 nM (active)
8,Nc1ccccc1[N+](=O)[O-],20300 nM (active)
9,Nc1ccc2cc(S(=O)(=O)O)cc(O)c2c1N=Nc1ccccc1C(F)(F)F,39.7 nM (active)
10,CCCCC(CC)COC(=O)c1ccc(O)cc1 (configuration not stated),434 nM (active)
11,Cc1cc(S(=O)(=O)O)ccc1N=Nc1c(O)ccc2ccccc12,79 nM (active)
12,N[C@@H](Cc1cc(I)c(Oc2cc(I)c(O)c(I)c2)c(I)c1)C(=O)O,82.2 nM (active)
13,BrCc1cccc(Oc2ccccc2)c1,4220 nM (active)
14,CCCCCCC(CO)CCCC (configuration not stated),46700 nM (active)
15,Oc1ccc2cc(SSc3ccc4cc(O)ccc4c3)ccc2c1,113 nM (active)
16,CCCCCCCCc1ccc(S(=O)(=O)O)cc1,2970 nM (active)
17,O=C(Nc1ccc2c(O)c(N=Nc3ccc(N=Nc4ccc(S(=O)(=O)O)cc4)cc3)c(S(=O)(=O)O)cc2c1)c1ccccc1,9920 nM (active)
